Each structure is given as a SMILES string.

The subject of the experiment is HepG2. Briefly: GSK_TCMDC: Percent inhibition of human HepG2 cell line. Test compounds present at 10uM. In kind it is functional.
Turning to `FC(F)(F)c1cccc(CNCC2CCN(CC3CCCCC3)CC2)c1.O=C(O)C(F)(F)F`, the Inhibition (usually the percentage by which the read-out fell short of the control) was 21%.

`O=C(NC1CCN(Cc2ccccc2)CC1)c1ccc(-c2nc3cc(Cl)c(Cl)cc3[nH]2)c(F)c1`: the Inhibition is listed as 4%.

The compound `O=C(NC1CCC(N2CCC(c3nc4ccccc4s3)CC2)CC1)c1cc2ccccc2[nH]1` (centres undefined) registered an Inhibition of 23%.

In turn, `O=C(Nc1ccc(-c2nc3ccccc3[nH]2)cc1)c1ccc(N2CCOCC2)c([N+](=O)[O-])c1` registered an Inhibition of 47%.

With `Cc1nc2nc(N)nc(N)c2c(C)c1Cc1ccccc1Br.Cl`, the Inhibition came to 65%.

`O=C(O)C(F)(F)F.Oc1ccc(CCCNc2nc(NCc3cccc4ccccc34)nc(N3CCCNCC3)n2)cc1` registered an Inhibition of 98%.

`Cc1cc(NC(=O)Nc2ccc(N(C)C)cc2)c2cc(Cl)ccc2n1.Cl` registered an Inhibition of 0%.

`CCSc1nnc(C2CCCN(CC(=O)Nc3cc(C(F)(F)F)ccc3Cl)C2)n1CC` (centres undefined) had an Inhibition of 0%.

Take `CC(C)c1cc2c(ccc3nc(N)nc(N)c32)o1`: the Inhibition was 66%.

On to `CCC(=O)N1CCc2cc(Br)cc(S(=O)(=O)N3CC(C)CC(C)C3)c21` (centres undefined), for which the Inhibition was determined as 5%.

Compound `CCCC(C)NC(=O)[C@H]1CNCCN1C(=O)CCCc1ccccc1.O=C(O)C(F)(F)F` (some centres undefined) had an Inhibition of 47%.

For `OCCOCCNCc1cccc(C#Cc2cc3ncnc(Nc4ccc(OCc5cccc(F)c5)c(Cl)c4)c3s2)n1`, the Inhibition was determined as 35%.

As to `CC(C)(C)c1ccc2[nH]c(-c3ccc(/C=C/C(=O)NCc4ccc(Cl)c(Cl)c4)cc3)nc2c1`, the Inhibition is 41%.

Compound `Br.CC1(C)NC(N)=NC(=N)N1OCCSCCON1C(=N)N=C(N)NC1(C)C` yielded an Inhibition of 34%.
